In the library only some 1.1% were active in any assay of this set; here they are far more common.
MsrA inhibitor: inhibits bovine methionine sulfoxide reductase A; purified bovine MsrA, absorbance read-out; inhibition, % at 15.5 µM; hit rate 0.75% among 360,000; AID 651718; in the data active means inhibition above about 4.5%
PKA-R2B activ: activators of human PKA-R2B complex; P22694+P31323; PKA-R2B holoenzyme dissociation, Cy5-IP20 fluorescence polarization; R2B truncated from residue 108, S112A mutant; 0% DMSO only, 100% 113 µM cGMP; activation, % at 11.4 µM; hit rate 0.079% among 340,000;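 active means activation above a cutoff set at the mean over all compounds plus 3 SD, cut at about 18% in these data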;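 further: higher means more holoenzyme dissociation and a rise in polarization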
Target sequence (P31323 whole entry, looked up, other chains not shown, the tested form may be a part): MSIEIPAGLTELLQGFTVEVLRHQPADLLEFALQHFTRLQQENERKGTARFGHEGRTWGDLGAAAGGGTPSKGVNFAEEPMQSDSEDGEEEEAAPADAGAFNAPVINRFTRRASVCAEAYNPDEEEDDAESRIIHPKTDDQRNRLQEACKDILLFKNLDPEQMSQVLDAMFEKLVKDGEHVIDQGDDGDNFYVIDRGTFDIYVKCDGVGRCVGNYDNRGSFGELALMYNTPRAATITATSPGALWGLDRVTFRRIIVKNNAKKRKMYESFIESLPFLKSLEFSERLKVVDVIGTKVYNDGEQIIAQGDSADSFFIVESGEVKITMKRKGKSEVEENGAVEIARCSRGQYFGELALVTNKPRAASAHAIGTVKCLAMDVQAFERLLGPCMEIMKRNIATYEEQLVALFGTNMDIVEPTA
PKA-R1A activ: activators of PKA-R1A complex; AID 504707; hit rate 0.083% among 340,000; activation, % at 11.4 µM; PKA-R1A dissociation, Cy5-IP20 fluorescence polarization; scaled: DMSO 0%, 113 µM cGMP 100%;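 active means percent activation above the mean of all tested compounds plus 3 SD, cut at about 19% in these data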;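 further: higher means more PKAc released from R1A so a rise in polarization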
bovine MsrA act: activates bovine MsrA enzyme; hit rate 0.3% among 360,000; purified bovine MsrA, absorbance read-out; activation, % at 10.6 µM; in the data active means activation above about 7.5%
MsrA activ conf: confirmation of bovine methionine sulfoxide reductase A activators; shares compounds with bovine MsrA act; purified bovine MsrA, absorbance read-out; activation, % at 10.6 µM; hit rate 12% among 1,000; in the data active means activation above about 4%;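 further: enzyme coupled to thioredoxin and thioredoxin reductase with NADPH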
Each line names hits and unclear results; the compound was inactive in the other large screens (follow-up assays come after a bar, where shown).

O=[N+]([O-])c1ccc(N/N=C/c2cn(Cc3ccc(F)cc3)c3ccccc23)nc1	bovine MsrA act 17 | MsrA activ conf inactive
COC(=O)[C@]12C[C@H](CC(=O)N3CCSCC3)C(=O)N(Cc3ccccc3)C1=C[C@H](C(C)(C)C)O[C@@H]2C	none (no result: PKA-R2B activ, PKA-R1A activ, bovine MsrA act)
CC(=C/c1ccccc1)/C=N/NC(=O)c1cccs1	bovine MsrA act 16 (no result: PKA-R2B activ, PKA-R1A activ) | MsrA activ conf inactive
CCc1nc(NCC2CCCO2)c(C#N)c2c1COC(C)(C)C2 (centres undefined)	none
O=C(NCc1ccccc1)Nc1cccn(Cc2ccccc2Cl)c1=O	bovine MsrA act 9.1 | MsrA activ conf inactive
COC(=O)C1=C(C)N(Cc2ccccc2C(F)(F)F)C(=NCc2cc(OC)c(OC)c(OC)c2)NC1c1cccc(C(F)(F)F)c1 (centres undefined)	none (no result: PKA-R2B activ, PKA-R1A activ, bovine MsrA act)
c1ccc(Cc2cnc(N3CCN(Cc4csc5ccccc45)CC3)nc2)cc1	none (no result: PKA-R2B activ, PKA-R1A activ, bovine MsrA act)
CC(C)[C@H](NC(=O)c1ccccc1)C(=O)OCc1nc2scc(-c3ccccc3)c2c(=O)[nH]1	bovine MsrA act 13 | MsrA activ conf 6.3
Cn1c(=O)oc2ccc(S(=O)(=O)Nc3ccc(Cl)cc3[N+](=O)[O-])cc21	none (no result: PKA-R2B activ, PKA-R1A activ, bovine MsrA act)
CCC(=O)N1CCc2cc(Br)cc(S(=O)(=O)CCC(=O)NCc3ccco3)c21	bovine MsrA act 14 (no result: MsrA inhibitor) | MsrA activ conf inactive
Cc1ccc(-c2ccnc(=S)[nH]2)cc1	bovine MsrA act 9.4 | MsrA activ conf 6.2
COC(=O)c1ccc(NC(=O)[C@H](C)NC(N)=O)cc1	bovine MsrA act 23 | MsrA activ conf inactive
CCOC(=O)C1=CN(Cc2cccc(F)c2)S(=O)(=O)N(CC)C1CCc1ccccc1 (centres undefined)	bovine MsrA act 8.6 | MsrA activ conf inactive
Cc1cccc(C)c1-n1nnnc1C1(C)CCC(=O)N1c1ccc(N2CCOCC2)cc1 (centres undefined)	none (no result: PKA-R2B activ, PKA-R1A activ)
CCc1nn(C(C)C(=O)Nc2cccc(C)c2C)c(=O)c2cc3occc3n12 (centres undefined)	bovine MsrA act 8.4 | MsrA activ conf inactive
CCCCn1nnnc1C(c1cc2ccccc2o1)N1CCCC1 (centres undefined)	bovine MsrA act 11 (no result: PKA-R2B activ, PKA-R1A activ) | MsrA activ conf inactive
O=C1/C(=C/c2ccc(O)cc2)SC(=S)N1CC1CCCO1 (centres undefined)	bovine MsrA act 11 | MsrA activ conf inactive
CCN(CC)S(=O)(=O)c1ccc(NC(=O)CCC2CCCCC2)cc1	none
COc1ccc(C(=O)CC2(O)C(=O)N(CN3CCOCC3)c3ccc(Br)cc32)cc1 (centres undefined)	none (no result: PKA-R2B activ, PKA-R1A activ, bovine MsrA act)
COc1cc(CC2COC(=O)C2Cc2ccc(O)c(OC)c2)ccc1O (centres undefined)	none (no result: PKA-R2B activ, PKA-R1A activ, bovine MsrA act)
CCOC(=O)c1ccc(-n2ccnc2)c(NC(=O)c2ccc(Cl)cc2)c1	bovine MsrA act 8.1 | MsrA activ conf inactive
CC(C)OC(=O)n1c(=S)oc2ccccc21	none
O=[N+]([O-])c1ccc(NN=C(C2CC2)C2CC2)c([N+](=O)[O-])c1	none
O=C1Nc2c(Cl)cc(Cl)cc2C1=O	bovine MsrA act 11 | MsrA activ conf 7.0
Cn1c(NCCN2CCCC2)nc2cc(-c3ccccc3)sc2c1=O	none (no result: PKA-R2B activ, PKA-R1A activ)
O=C(N/N=C/C(Br)=C\c1ccccc1)c1cccs1	none (no result: PKA-R2B activ, PKA-R1A activ)
COc1ccc(-c2cn3cc([N+](=O)[O-])ccc3n2)cc1OC	bovine MsrA act 10 | MsrA activ conf inactive
COc1ccc(/C=C/C(=O)N2CCC(C(N)=O)CC2)cc1S(=O)(=O)N1CCOCC1	none
O=C(N/N=C/c1ccc([N+](=O)[O-])s1)c1cccc(Br)c1	bovine MsrA act 8.7 | MsrA activ conf 6.6
Cc1ccc(CC2C(=O)N(c3ncccn3)C(=O)C2C)cc1 (centres undefined)	bovine MsrA act 20 | MsrA activ conf inactive
Cc1ccc(C(=O)NC(=S)NNC(=O)CC#N)cc1	bovine MsrA act 7.8 | MsrA activ conf 4.1
COc1ccccc1C(=O)Nc1ccccn1	bovine MsrA act 12 | MsrA activ conf inactive
Cc1cc(NC(=O)c2ccc(Cl)cc2)n(CCOC(=O)c2ccc(Cl)cc2)n1	bovine MsrA act 9.1 | MsrA activ conf inactive
O=c1c2cc(F)ccc2sn1-c1ccc(F)cc1	none (no result: MsrA inhibitor)
CC(=O)c1cc2c(cc1NC(=O)Cc1ccsc1)OCO2	none
COc1ccc(N2CCN(C(c3nnnn3C3CCCC3)C(C)C)CC2)cc1 (centres undefined)	bovine MsrA act 8.9 | MsrA activ conf inactive

Screens (PubChem BioAssay)
